Where a name gives a salt, the structure may show the parent alone.
Key:
Test in all cases: phenotypically active (imaging signature differs from DMSO and reproducible) at any of 0.3-9 uM (binary (1 = active, 0 = inactive)); higher = active
Conditions in all cases: treatment time: 24 h
[1] = tested on: A549-ACTB-RAB5A
Procedure, shortened: (§1)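 Fifteen reporter lines derived from A549, HepG2 and WPMY1 cells by gene editing, carrying BFP for segmentation plus GFP and RFP/FusionRed markers, were exposed to 0.3, 1, 3 or 9 µM for 24 h in four wells each and imaged live. Live-cell features from each well were normalised to solvent control wells. A well set counted as deviating when ≥3 of 4 wells lay beyond the 95th percentile of control Euclidean distances, and as reproducible when the median replicate Pearson correlation exceeded the 95th percentile of non-replicates. Phenotypic activity was assigned only when both criteria were met.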

[2] = tested on: A549-CANX-COX4
Procedure, shortened: as §1

[3] = tested on: A549-GM130-SQSTM1
Procedure, shortened: as §1

[4] = tested on: A549-TP53BP1-CLTA
Procedure, shortened: as §1

[5] = tested on: A549-TUBA1B-RELA
Procedure, shortened: as §1

[6] = tested on: HepG2-ACTB-RAB5A
Procedure, shortened: as §1

[7] = tested on: HepG2-CANX-COX4
Procedure, shortened: as §1

[8] = tested on: HepG2-GM130-SQSTM1
Procedure, shortened: as §1

[9] = tested on: HepG2-TP53BP1-CLTA
Procedure, shortened: as §1

[10] = tested on: HepG2-TUBA1B-RELA
Procedure, shortened: as §1

[11] = tested on: WPMY1-ACTB-RAB5A
Procedure, shortened: as §1

[12] = tested on: WPMY1-CANX-COX4
Procedure, shortened: as §1

[13] = tested on: WPMY1-GM130-SQSTM1
Procedure, shortened: as §1

[14] = tested on: WPMY1-TP53BP1-CLTA
Procedure, shortened: as §1

[15] = tested on: WPMY1-TUBA1B-RELA
Procedure, shortened: as §1

Measured: phenotypically active

CCCSc1nc2c(c(=O)n1-c1ccccc1)SCC2
inactive: [1] 0 | [2] 0 | [3] 0 | [4] 0 | [5] 0 | [6] 0 | [7] 0 | [8] 0 | [9] 0 | [10] 0 | [11] 0 | [12] 0 | [13] 0 | [14] 0 | [15] 0

CC(C(=O)Nc1cccc(/N=C/c2c(O)ccc3ccccc23)c1)c1ccccc1 (stereo not given) [Salermide]
inactive: [1] 0 | [2] 0 | [3] 0 | [4] 0 | [5] 0 | [6] 0 | [7] 0 | [8] 0 | [9] 0 | [10] 0 | [11] 0 | [12] 0 | [13] 0 | [14] 0 | [15] 0

COc1ccc2[nH]c(S(=O)Cc3ncc(C)c(OC)c3C)nc2c1 (stereo not given) [omeprazole]
inactive: [1] 0 | [2] 0 | [3] 0 | [4] 0 | [5] 0 | [6] 0 | [7] 0 | [8] 0 | [9] 0 | [10] 0 | [11] 0 | [12] 0 | [13] 0 | [14] 0 | [15] 0

CCN(CC)CC(=O)Nc1c(C)cccc1C [lidocaine]
inactive: [1] 0 | [2] 0 | [3] 0 | [4] 0 | [5] 0 | [6] 0 | [7] 0 | [8] 0 | [9] 0 | [10] 0 | [11] 0 | [12] 0 | [13] 0 | [14] 0 | [15] 0

O=C(/C=C/N1C[C@H]2C[C@@H]1CN2c1ccccn1)c1ccccc1O
inactive: [1] 0 | [2] 0 | [3] 0 | [4] 0 | [5] 0 | [6] 0 | [7] 0 | [8] 0 | [9] 0 | [10] 0 | [11] 0 | [12] 0 | [13] 0 | [14] 0 | [15] 0

Cc1cc(C)nc(SCC(=O)Nc2ncc(Cc3cccc4ccccc34)s2)n1
inactive: [1] 0 | [2] 0 | [3] 0 | [4] 0 | [5] 0 | [6] 0 | [7] 0 | [8] 0 | [9] 0 | [10] 0 | [11] 0 | [12] 0 | [13] 0 | [14] 0 | [15] 0

C[C@@H]1O[C@@H](O[C@H]2C(=O)c3c(O)cc(O)cc3O[C@@H]2c2ccc(O)c(O)c2)[C@H](O)[C@H](O)[C@H]1O [Astilbin]
inactive: [1] 0 | [2] 0 | [3] 0 | [4] 0 | [5] 0 | [6] 0 | [7] 0 | [8] 0 | [9] 0 | [10] 0 | [11] 0 | [12] 0 | [13] 0 | [14] 0 | [15] 0

CC[N+](CC)(CC)CCC(O)(c1ccccc1)C1CCCCC1 (stereo not given) [tridihexethyl]
inactive: [1] 0 | [2] 0 | [3] 0 | [4] 0 | [5] 0 | [6] 0 | [7] 0 | [8] 0 | [9] 0 | [10] 0 | [11] 0 | [12] 0 | [13] 0 | [14] 0 | [15] 0

N=C(N)NC(=O)Cc1c(Cl)cccc1Cl [guanfacine]
inactive: [1] 0 | [2] 0 | [3] 0 | [4] 0 | [5] 0 | [6] 0 | [7] 0 | [8] 0 | [9] 0 | [10] 0 | [11] 0 | [12] 0 | [13] 0 | [14] 0 | [15] 0

Nc1nnc(-c2cccc(Cl)c2Cl)c(N)n1 [lamotrigine]
inactive: [1] 0 | [2] 0 | [3] 0 | [4] 0 | [5] 0 | [6] 0 | [7] 0 | [8] 0 | [9] 0 | [10] 0 | [11] 0 | [12] 0 | [13] 0 | [14] 0 | [15] 0

N[C@@H](C(=O)O)c1ccc(C(=O)O)c(C(=O)O)c1
inactive: [1] 0 | [2] 0 | [3] 0 | [4] 0 | [5] 0 | [6] 0 | [7] 0 | [8] 0 | [9] 0 | [10] 0 | [11] 0 | [12] 0 | [13] 0 | [14] 0 | [15] 0

NC(=O)c1cccc(N)c1 [3-Aminobenzamide]
inactive: [1] 0 | [2] 0 | [3] 0 | [4] 0 | [5] 0 | [6] 0 | [7] 0 | [8] 0 | [9] 0 | [10] 0 | [11] 0 | [12] 0 | [13] 0 | [14] 0 | [15] 0

COc1ccc(C(=O)C2CCN(CC(=O)N(Cc3nc4c(c(=O)[nH]3)COCC4)CC3CC3)CC2)cc1
inactive: [1] 0 | [2] 0 | [3] 0 | [4] 0 | [5] 0 | [6] 0 | [7] 0 | [8] 0 | [9] 0 | [10] 0 | [11] 0 | [12] 0 | [13] 0 | [14] 0 | [15] 0

CNC(=O)COC(=O)N1CCC(CCc2ccc(Cl)cc2)CC1
inactive: [1] 0 | [2] 0 | [3] 0 | [4] 0 | [5] 0 | [6] 0 | [7] 0 | [8] 0 | [9] 0 | [10] 0 | [11] 0 | [12] 0 | [13] 0 | [14] 0 | [15] 0

CN1CCN2c3ncccc3Cc3ccccc3C2C1 (stereo not given) [Mirtazapine]
inactive: [1] 0 | [2] 0 | [3] 0 | [4] 0 | [5] 0 | [6] 0 | [7] 0 | [8] 0 | [9] 0 | [10] 0 | [11] 0 | [12] 0 | [13] 0 | [14] 0 | [15] 0

COc1ccc([C@@H]2CC(=O)c3c(O)cc(O[C@@H]4O[C@H](CO[C@@H]5O[C@@H](C)[C@H](O)[C@@H](O)[C@H]5O)[C@@H](O)[C@H](O)[C@H]4O)cc3O2)cc1O [Hesperidin]
inactive: [1] 0 | [2] 0 | [3] 0 | [4] 0 | [5] 0 | [6] 0 | [7] 0 | [8] 0 | [9] 0 | [10] 0 | [11] 0 | [12] 0 | [13] 0 | [14] 0 | [15] 0

COc1ccc([C@@H]2Sc3ccccc3N(CCN(C)C)C(=O)[C@@H]2OC(C)=O)cc1 [diltiazem]
inactive: [1] 0 | [2] 0 | [3] 0 | [4] 0 | [5] 0 | [6] 0 | [7] 0 | [8] 0 | [9] 0 | [10] 0 | [11] 0 | [12] 0 | [13] 0 | [14] 0 | [15] 0

NS(=O)(=O)c1cc2c(cc1Cl)NC(C(Cl)Cl)NS2(=O)=O (stereo not given) [trichlormethiazide]
inactive: [1] 0 | [2] 0 | [3] 0 | [4] 0 | [5] 0 | [6] 0 | [7] 0 | [8] 0 | [9] 0 | [10] 0 | [11] 0 | [12] 0 | [13] 0 | [14] 0 | [15] 0

CCC(CC)(NC(=O)C(C)C)C(=O)N[C@@H](CCCNC(=N)N)C(=O)NC1(C(=O)NC(c2ccc(F)cc2)c2ccc(F)cc2)CCCC1
inactive: [1] 0 | [2] 0 | [3] 0 | [4] 0 | [5] 0 | [6] 0 | [7] 0 | [8] 0 | [9] 0 | [10] 0 | [11] 0 | [12] 0 | [13] 0 | [14] 0 | [15] 0

COc1ccc2c3c1O[C@H]1C[C@@H](O)C=C[C@@]31CCN(C)C2 [galantamine]
inactive: [1] 0 | [2] 0 | [3] 0 | [4] 0 | [5] 0 | [6] 0 | [7] 0 | [8] 0 | [9] 0 | [10] 0 | [11] 0 | [12] 0 | [13] 0 | [14] 0 | [15] 0

COc1ccc2c(c1OC)C(=O)O[C@@H]2[C@H]1c2c(cc3c(c2OC)OCO3)CCN1C [Noscapine hydrochloride]
inactive: [1] 0 | [2] 0 | [3] 0 | [4] 0 | [5] 0 | [6] 0 | [7] 0 | [8] 0 | [9] 0 | [10] 0 | [11] 0 | [12] 0 | [13] 0 | [14] 0 | [15] 0

COc1ccc(-c2noc(CSc3nnc(C)n3-c3ccc(OC)cc3)n2)cc1
inactive: [1] 0 | [2] 0 | [3] 0 | [4] 0 | [5] 0 | [6] 0 | [7] 0 | [8] 0 | [9] 0 | [10] 0 | [11] 0 | [12] 0 | [13] 0 | [14] 0 | [15] 0

CCCCC(=O)O[C@H]1CC[C@H]2[C@@H]3CCc4cc(O)ccc4[C@H]3CC[C@]12C [estradiol valerate]
inactive: [1] 0 | [2] 0 | [3] 0 | [4] 0 | [5] 0 | [6] 0 | [7] 0 | [8] 0 | [9] 0 | [10] 0 | [11] 0 | [12] 0 | [13] 0 | [14] 0 | [15] 0

Source: the supplement of paper PMC7411054
